# Structures can show the parent of a compound that is named as a salt. Over roughly 1,000 compounds, “cFRET/donor change relative to DMSO, normalised to beta-lapachone positive control (supercomplex I-IV assembly)” has its median near 0.18; the lowest 2% begin near -1. The sample holds the lowest values, similar compounds and a random draw of the others, so the mix is not that of the screen.
# Tested on: C2C12 (NDUFB8-AcGFP / COX8A-DsRed-Monomer FRET reporter)
# Assay: cFRET/donor change relative to DMSO, normalised to beta-lapachone positive control (supercomplex I-IV assembly) (fraction of beta-lapachone effect); higher = more respiratory supercomplex assembly
# Details: 40 µM; 24 h
# Method: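 Cells were treated with 40 uM compound for 24 h and imaged on an IN Cell Analyzer 6000. Corrected FRET was divided by donor signal (cFRET/donor) and measured in two replicate experiments. The score is (mean cFRET/donor of compound - mean DMSO) / (mean beta-lapachone 40 uM - mean DMSO). Compounds flagged for prominent cell death, abnormal morphology or decreased cell number were excluded.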
row,Compound,cFRET/donor change
1,Cc1cc(NC2CCCCC2)nc(-n2nc(C)cc2C)n1,0.569
2,COc1ccc(CCNc2nc(N3CCc4cc(OC)c(OC)cc4C3)c3cc(OC)c(OC)cc3n2)cc1OC,0.14
3,CCCCS(=O)(=O)N[C@@H](Cc1ccc(OCCCCC2CCNCC2)cc1)C(=O)O [Tirofiban hydrochloride monohydrate],0.174
4,O=C(O)/C=C/c1cnc[nH]1 [4-Imidazoleacrylic acid],0.18
5,COc1cc(OC)c(C=C2C(=O)Nc3ccccc32)c(OC)c1,0.382
6,COc1ccc2c(c1)CC[C@@H]1[C@@H]2CC[C@]2(C)[C@@H](NCCCCCCN3C(=O)CCC3=O)CC[C@@H]12,0.325
7,CCc1cccc(N(C)C(=N)Nc2cccc3ccccc23)c1,0.203
8,CC[N+](CC)(CC)CCOc1ccc(/C=C/c2ccccc2)cc1,0.391
9,CN1CCc2cc(Cl)c(O)cc2[C@@H](c2ccccc2)C1,0.549
10,CN1Cc2c(N)cccc2C(c2ccccc2)C1 (stereo not drawn) [Nomifensine maleate],-0.996
11,N[C@H](C(=O)O)[C@H](O)c1ccc(O)c(O)c1,0.419
12,N#CC(C#N)=C(N)/C(C#N)=C/c1ccc(O)cc1 [Tyrphostin AG 112],0.38
13,c1ccc(C(NCCNC(c2ccccc2)c2ccccc2)c2ccccc2)cc1,0.0957
14,CC(C)(C=O)Cc1cc(C(C)(C)C)c(O)c(C(C)(C)C)c1,0.29
15,CN1C2CCCC1CC(NC(=O)c1nn(C)c3ccccc13)C2 (stereo not drawn) [Granisetron hydrochloride],0.333
16,OC(CCN1CCCCC1)(c1ccccc1)C1CC2C=CC1C2 (stereo not drawn) [Biperiden hydrochloride],0.472
17,Cc1cccc(C)c1NC(=O)C(C)N (stereo not drawn) [Tocainide hydrochloride],0.415
18,COC(=O)C1=C(C)NC(C)=C(C(=O)OC2CCCN(Cc3ccccc3)C2)C1c1cccc([N+](=O)[O-])c1 (stereo not drawn) [Benidipine hydrochloride],0.367
19,Cc1ccc(S(=O)(=O)/C=C/C#N)cc1,0.324
20,O=C1c2c(O)cc(O)cc2O[C@H](c2ccc(O)c(O)c2)[C@H]1O (racemic) [(±)-Taxifolin],0.226
21,C[C@@H](c1ncncc1F)[C@](O)(Cn1cncn1)c1ccc(F)cc1F [Voriconazole],0.181
22,CC(=O)NC[C@H]1CN(c2ccc(N3CCOCC3)c(F)c2)C(=O)O1 [Linezolid],0.372
23,CS(=O)(=O)c1ccc(-n2nc(C(F)(F)F)cc2-c2ccc(F)cc2)cc1,0.187
24,OC[C@H]1O[C@@H](n2cnc3c(N[C@H]4CCC[C@@H]4O)ncnc32)[C@H](O)[C@@H]1O,0.476
25,O=C1N=C(O)NC1(c1ccccc1)c1ccccc1 [Phenytoin sodium],0.149
26,N[C@H](C(=O)O)[C@H](Cc1ccccc1)C(=O)O [L-Beta-threo-benzyl-aspartate],-0.122

row,Compound,cFRET/donor change
1,Nc1nc2c(c(=O)[nH]1)C[C@@H](CCc1ccc(C(=O)N[C@@H](CCC(=O)O)C(=O)O)cc1)CN2 [Lometrexol hydrate],-0.284
2,CC(=O)/C=C1/C(=O)N(C)c2ccccc21 [Supercinnamaldehyde],0.0218
3,CCCCN(CC)c1nc(C)nc2c1c(C)cn2-c1c(C)cc(C)cc1C,0.353
4,CCc1ccc(/C=C2/SC(=S)NC2=O)cc1,-1.41
5,NS(=O)(=O)c1nn2cc(-c3ccccc3)nc2s1,-0.298
6,CC(N)=NCCCC[C@H](N)C(=O)O [L-N6-(1-Iminoethyl)lysine hydrochloride],-0.0938
7,"O=Nc1ccc2oc(=O)ccc2c1 [6-Nitroso-1,2-benzopyrone]",-1.07
8,NC1CONC1=O (racemic) [DL-Cycloserine],0.397
9,CCCCCCCCCCCCCCCCCCN(CCCCCCCCCCCCCCCCCC)CCCN(CCO)CCO [Avridine],0.401
10,NCC=CC(=O)O (stereo in doubt) [cis-4-Aminocrotonic acid],0.532
11,Oc1cc2c(c(Cl)c1O)CCNCC2c1ccccc1 (racemic) [(±)-6-Chloro-PB hydrobromide],2.85
12,C=C1C[C@@]23CC[C@H]4[C@@](C)(CCC[C@@]4(C)C(=O)O[C@@H]4O[C@H](CO)[C@@H](O)[C@H](O)[C@H]4O)[C@@H]2CC[C@]1(O[C@@H]1O[C@H](CO)[C@@H](O)[C@H](O)[C@H]1O[C@@H]1O[C@H](CO)[C@@H](O)[C@H](O)[C@H]1O)C3 [Stevioside],0.0782
13,COCCOc1cc2nc[nH]c(=O)c2cc1OCCOC,0.343
14,CCCc1nn(C)c2c(=O)[nH]c(-c3cc(S(=O)(=O)N4CCN(C)CC4)ccc3OCC)nc12 [Sildenafil citrate salt],0.123
15,COc1cccc2c1[C@@H]1CN(CCCCn3c(=O)[nH]c4c(sc5ncc(-c6ccccc6)nc54)c3=O)C[C@@H]1CO2 [Fiduxosin hydrochloride],-1.25
16,O=c1c(-c2ccc(O)cc2)coc2cc(O)ccc12 [Daidzein],0.201
17,Fc1ccc2[nH]c(CN3CCN(c4ccccn4)CC3)cc2c1,0.168
18,CN(CCOc1ccc(NS(C)(=O)=O)cc1)CCc1ccc(NS(C)(=O)=O)cc1 [Dofetilide],0.532
19,CN(C)C(=O)[C@H](O)[C@H](Cc1ccccc1)NC(=O)c1cc2cc(Cl)ccc2[nH]1,0.332
20,Cn1c(=O)c(-c2c(Cl)cccc2Cl)cc2cnc(Nc3ccc(N4CCOCC4)cc3)nc21,-0.227
21,O=C(O)c1cc(=O)c2ccccc2[nH]1 [Kynurenic acid],-0.161
22,O=C(NOCC1CC1)c1cc(Br)c(F)c(F)c1Nc1ccc(I)cc1Cl,0.176
23,COc1ccc(CCn2nnnc2C2(c3ccc(C)cc3)CC2)cc1 [Mephetyl tetrazole],0.388
24,NCCS(=O)(=O)O [Taurine],-0.02
25,O=C1NCCc2[nH]c(-c3ccncc3)cc21,-0.0657
26,Cc1cccc(-c2[nH]ncc2-c2ccc3ncccc3n2)n1,0.0385

row,Compound,cFRET/donor change
1,Nc1nc(=O)c(Br)c(-c2ccccc2)[nH]1 [Bropirimine],-0.0226
2,CC[C@H]1OC(=O)[C@H](C)[C@@H](O[C@H]2C[C@@](C)(OC)[C@@H](O)[C@H](C)O2)[C@H](C)[C@@H](O[C@@H]2O[C@H](C)C[C@H](NC)[C@H]2O)[C@](C)(O)C[C@@H](C)CN(C)[C@H](C)[C@@H](O)[C@]1(C)O,0.325
3,Cc1c(O)cccc1C(=O)N[C@@H](CSc1ccccc1)[C@H](O)CN1C[C@H]2CCCC[C@H]2C[C@H]1C(=O)NC(C)(C)C [Nelfinavir mesylate hydrate],-0.54
4,NC(C(=O)O)C(O)C(=O)O (racemic) [DL-threo-beta-hydroxyaspartic acid],-0.112
5,Cc1ccc(O)c(N=Nc2ccccc2)n1,0.375
6,COc1ccc(S(=O)(=O)Nc2nc(-c3cccc([N+](=O)[O-])c3)cs2)cc1OC,0.458
7,Clc1ccc(N2CCN(Cc3cc4ccccn4n3)CC2)cc1,0.359
8,N[C@@H](CCCC(=O)O)C(=O)O [L-2-aminoadipic acid],-0.139
9,CCOC(=O)c1ccc(C#Cc2ccc3c(c2)C(C)(C)CCS3)nc1 [Tazarotene],0.454
10,Cc1c(-c2ccc(-c3ccccc3F)cc2)nc2ccc(F)cc2c1C(=O)O [Brequinar sodium salt hydrate],0.431
11,CCCOc1ccccc1-c1nc2[nH]nnc2c(=O)[nH]1 [Zaprinast],0.225
12,CC(C)[N+]1(C)[C@@H]2CC[C@H]1C[C@@H](OC(=O)C(CO)c1ccccc1)C2 (stereo partly drawn) [Ipratropium bromide],0.299
13,COc1cc(/C=C/C(=O)N2CCC=CC2=O)cc(OC)c1OC [Piperlongumine],-0.315
14,C=C1C(=O)O[C@H]2[C@H]1CC/C(C)=C/CC[C@@]1(C)O[C@@H]21 [Parthenolide],0.366
15,O=C(CCc1ccncc1)NNC(=O)N1Cc2ccccc2Oc2ccc(Cl)cc21,0.597
16,CN1[C@@H]2CC[C@H]1C[C@@H](OC(c1ccccc1)c1ccccc1)C2 [Benztropine mesylate],0.586
17,N[C@@H]1[C@H]2CN(c3nc4c(cc3F)c(=O)c(C(=O)O)cn4-c3ccc(F)cc3F)C[C@@H]12 [Trovafloxacin mesylate],0.3
18,Cc1cn([C@H]2C[C@H](N=[N+]=[N-])[C@@H](CO)O2)c(=O)[nH]c1=O [3'-Azido-3'-deoxythymidine],-0.184
19,C[C@H](CCC(=O)NCCS(=O)(=O)O)[C@H]1CC[C@H]2[C@@H]3[C@H](O)C[C@@H]4C[C@H](O)CC[C@]4(C)[C@H]3C[C@H](O)[C@]12C [Sodium Taurocholate hydrate],0.0638
20,CC(N)(Cc1ccc(O)cc1)C(=O)O (racemic) [DL-alpha-Methyl-p-tyrosine],-0.224
21,OCCN1CCN(CCCN2c3ccccc3Sc3ccc(Cl)cc32)CC1 [Perphenazine],0.48
22,O=C(NOC[C@H](O)CO)c1ccc(F)c(F)c1Nc1ccc(I)cc1F,0.21
23,CC(C)(C)NC(=O)[C@@H]1CN(Cc2cccnc2)CCN1C[C@@H](O)C[C@@H](Cc1ccccc1)C(=O)N[C@H]1c2ccccc2C[C@H]1O [Indinavir sulfate salt hydrate],0.0944
24,NCCCCN [Putrescine dihydrochloride],0.0353
25,CN(C)c1cc2c(Nc3ccc4c(cnn4Cc4ccccc4)c3)ncnc2cn1,-7.46
26,COc1cc2nc(N3CCCN(C)CC3)nc(NC3CCN(Cc4ccccc4)CC3)c2cc1OC,0.186
